Inconclusive results are not listed. A number with no mark means an inactive call. Activity calls are given as the source filed them.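 Rule for the calls, unless noted: active = viability at or below 27.92% in each of two runs, the all-compound median minus 4 SD; inconclusive = no clear call, values can overlap the other calls; inactive = the rest.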
assay: viability of HCT116 without oncogenic beta-catenin – human colon tumor cells, pilot screen (AID 823;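 active = cell viability at or below a set limit in both duplicate runs, the limit being the all-compound median minus 4 SD, cut at about 23% in these data, passing the limit was not always enough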;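 note: 0% = wells killed by 20 µM Hyamine and 100% = untreated DMSO cell wells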); details: HCT116 beta-catenin knockout viability, CellTiter-Glo, 60 h; at 10 µM; stronger effect = lower value

| SMILES | viability |
| --- | --- |
| Cc1nnc(Nc2ccc3c(c2)OCO3)c2ccccc12 | 92% |
| O=C(O)CC1C(=O)NCCN1CCCc1ccccc1 (stereo unspecified) | 97.8% |
| O=C(CN1CCCCC1)Nc1nnc(-c2ccccc2)s1 | 95.2% |
| COc1ccc(N2C(=O)C3CCCN3C2c2ccc(Cl)cc2)cc1 (stereo unspecified) | 101% |
| CCOC(=O)c1cnc2c(C)cccc2c1NCc1ccco1 | 82.5% |
| COc1ccc(OC)c(-n2c(SCC(=O)Nc3cc(C)on3)nnc2-c2c[nH]c3ccccc23)c1 | 79.2% |

assay: viability of PTEN-null HCT116 cells – cell-based, HCT116 clonal line, CellTiter-Glo, pilot screen (AID 824); details: HCT116 PTEN-deleted viability, 60 h, at 10 µM, stronger effect = lower value;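 note: 0% = 20 µM Hyamine control and 100% = vehicle cell control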

| SMILES | viability |
| --- | --- |
| c1ccc(Cn2nnc3c(N4CCOCC4)ncnc32)cc1 | 89.5% |
| CCN(CC)S(=O)(=O)c1ccc(-c2nnco2)cc1 | 97.9% |
| Cc1ccc2nc(NC(=O)CCNS(=O)(=O)c3cccs3)sc2c1 | 71.7% |
| Cn1c(=O)c2c(SCc3cccnc3)nc(CC(C)(C)C)nc2n(C)c1=O | 80.9% |
| Cc1c(Nc2nc3ccccc3nc2N2CCN(c3ccccc3)CC2)c(=O)n(-c2ccccc2)n1C | 70.6% |
| CC(C)N(Cc1nc(-c2ccc(Cl)cc2)no1)C(=O)CCCN1C(=O)c2ccccc2C1=O | 91.6% |
| COc1ccc(-c2nc(CSCC(=O)N3CCC(C(N)=O)CC3)c(C)o2)cc1OC | 98.3% |
| COc1ccc(N(CC(=O)NCc2cccnc2)S(=O)(=O)c2c(C)nn(C)c2C)cc1 | 95.2% |
| O=C(NC1CCCCC1)C1CC(=O)N(c2ccc(Cl)cc2)C1 (stereo unspecified) | 90.4% |
| COc1cc(C(=O)NCc2ccco2)c(Br)c(OC)c1OC | 96% |
| COC(=O)C1C(O)=C(C(C)=N)C(=O)CC1(C)C (stereo unspecified) | 90.8% |
| Cn1c(SCC(=O)Nc2ccccc2F)nnc1-c1cccnc1 | 92.8% |
| O=C(CCCC(=O)NCC1CCCO1)NCC1CCCO1 (stereo unspecified) | 101% |
| O=c1[nH]c(NCCCO)nc2c1C1(CCCC1)Cc1ccccc1-2 | 96.2% |
| Fc1ccc(Cc2nnc(-c3cccs3)o2)cc1 | 97.8% |
| Cc1ccc(Cn2nnc3c(=O)n(Cc4ccccc4C)cnc32)cc1 | 82.3% |
| COCCOC(=O)C1=C(C)NC2=C(C(=O)CCC2)C1c1ccc(N(C)C)cc1 (stereo unspecified) | 93.4% |
| COc1ccc(C2C(C(N)=O)=C(C)Nc3nc(-c4ccccc4Cl)nn32)c(OC)c1 (stereo unspecified) | 94.7% |
| CC(=O)N1CCc2cc(C(=O)CN3CCC(C)CC3)ccc21 | 93.6% |
| COc1cccc(OCC(=O)N(Cc2nc(-c3ccc(Cl)cc3)no2)C(C)C)c1 | 89.7% |

| SMILES | viability |
| --- | --- |
| CCn1c(-c2cc(OC)ccc2OC)csc1=Nc1c(C)n(C)n(-c2ccccc2)c1=O | 92.5% |
| NC(=O)SCC(=O)Nc1ccc(Cl)c(Cl)c1 | 42.8% |
| O=C(NCC1CCCO1)C1CC(=O)N(c2ccc(F)c(Cl)c2)C1 (stereo unspecified) | 94.1% |
| COc1cc(CO)cc(Br)c1OCC(=O)O | 92.5% |
| Cn1c(CNC(=O)C(C)(C)C)nc2ccccc21 | 93.1% |
| CCN(CC)c1cccc(OC2=NS(=O)(=O)c3ccccc32)c1 | 97.8% |
| CC(CNC(=O)C1CCCCC1)NC(=O)C1CCCCC1 (stereo unspecified) | 92.5% |
| COc1ccc(-c2nc(CSCC(=O)N3CCN(C4CCCCC4)CC3)c(C)o2)cc1OC | 96.3% |
| Cc1ccc(NS(=O)(=O)c2ccc3c(c2)oc(=O)n3C)cc1F | 86.1% |
| Cc1c(C(=O)NCC2CCCO2)oc2ccc(S(=O)(=O)N3CCCCC3)cc12 (stereo unspecified) | 92.1% |
| COc1cccc(N2CCN(C(=O)CN(C)S(=O)(=O)c3ccc4c(c3)CCC(=O)N4)CC2)c1 | 85.5% |
| CCOc1ccc(N(CC(=O)N2CCN(c3ccccc3)CC2)S(=O)(=O)c2c(C)noc2C)cc1 | 67.7% |
| CC1(C)CC(N2CCN(c3ccccc3)CC2)=CC(=[N+]2CCCC2)C1 | 18.4% (active) |
| O=C(Cn1cnc2c(cnn2-c2ccc(F)cc2)c1=O)NCCc1ccccc1 | 95.7% |
| Cc1nnc(Nc2ccc3c(c2)OCO3)c2ccccc12 | 91.7% |
| O=C(O)CC1C(=O)NCCN1CCCc1ccccc1 (stereo unspecified) | 97.9% |
| O=C(CN1CCCCC1)Nc1nnc(-c2ccccc2)s1 | 98.5% |
| COc1ccc(N2C(=O)C3CCCN3C2c2ccc(Cl)cc2)cc1 (stereo unspecified) | 95.5% |
| CCOC(=O)c1cnc2c(C)cccc2c1NCc1ccco1 | 79% |
| COc1ccc(OC)c(-n2c(SCC(=O)Nc3cc(C)on3)nnc2-c2c[nH]c3ccccc23)c1 | 78.8% |

From PubChem BioAssay
